# This is part of a sample that, as a whole, favours compounds with a hit. Of some 83,000 tested, about 20% had one in any assay.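 A percent growth of 40 corresponds to 60% growth inhibition; 0 means no net growth; -100 means all cells died. Active threshold: below 10.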 Values without a mark were called inactive. Activity calls are given as the source filed them.
# Columns and labels:
# Assay in all cases: NCI-60 one-dose screen, 48 h (100 = growth as untreated, 0 = no growth, -100 = all killed)
# Conditions in all cases: 10 µM unless noted
# HCT-15 colon = tested on: HCT-15 colon
# HT29 colon = tested on: HT29 colon
# SNB-19 CNS = tested on: SNB-19 CNS
# U251 CNS = tested on: U251 CNS
# PC-3 prostate = tested on: PC-3 prostate
# SK-MEL-5 melanoma = tested on: SK-MEL-5 melanoma
# UACC-62 melanoma = tested on: UACC-62 melanoma
# LOX IMVI melanoma = tested on: LOX IMVI melanoma
# SK-MEL-28 melanoma = tested on: SK-MEL-28 melanoma
# SK-MEL-2 melanoma = tested on: SK-MEL-2 melanoma
# EKVX NSCLC = tested on: EKVX NSCLC
# SN12C renal = tested on: SN12C renal
# UO-31 renal = tested on: UO-31 renal
# TK-10 renal = tested on: TK-10 renal
# ACHN renal = tested on: ACHN renal
# CAKI-1 renal = tested on: CAKI-1 renal
# A498 renal = tested on: A498 renal
# CCRF-CEM leukemia = tested on: CCRF-CEM leukemia
# MOLT-4 leukemia = tested on: MOLT-4 leukemia
Compound,growth (HCT-15 colon),growth (HT29 colon),growth (SNB-19 CNS),growth (U251 CNS),growth (PC-3 prostate),growth (SK-MEL-5 melanoma),growth (UACC-62 melanoma),growth (LOX IMVI melanoma),growth (SK-MEL-28 melanoma),growth (SK-MEL-2 melanoma),growth (EKVX NSCLC),growth (SN12C renal),growth (UO-31 renal),growth (TK-10 renal),growth (ACHN renal),growth (CAKI-1 renal),growth (A498 renal),growth (CCRF-CEM leukemia),growth (MOLT-4 leukemia)
NC1=C(/C(N)=N/O)C(c2ccccc2)c2ccc3ccccc3c2O1 (stereo not given),5.04% (active),6.2% (active),24.8%,19.6%,20.4%,-44.5% (active),19.8%,22.7%,49.8%,44.7%,29.1%,24.2%,38.6%,74.4%,28.2%,26%,-8.95% (active),14.4%,27.2%
CCCCCCCCCCCCCCCCCCNC(=O)[C@H]1CSC(c2ccc(OC)cc2O)N1 (stereo not given in full),80.7%,45.3%,81.2%,63.9%,69.7%,93.1%,74.9%,62.4%,50.5%,75.6%,102%,14.3%,53.5%,94.7%,88.1%,89.8%,81.3%,6.93% (active),17.3%
CC(NNC(C)c1ccccc1)c1ccccc1 (stereo not given),105%,95.2%,100%,106%,94%,101%,110%,101%,118%,110%,97.2%,116%,93.1%,105%,108%,89%,97.9%,118%,113%
Cc1cc(N)n(S(=O)(=O)c2oc(-c3ccccc3)nc2C#N)n1,61.8%,90.4%,93.1%,86.7%,100%,100%,90.8%,68.2%,106%,89.7%,84.7%,83.9%,80.6%,99.1%,5.25% (active),-49.4% (active),128%,–,0.904% (active)
OC(c1cc2cc(Br)ccc2c2cc(Br)ccc12)C1CCCCN1 (stereo not given),-71.6% (active),-82.5% (active),-70.9% (active),-94.5% (active),-88.5% (active),-1.27% (active),-79.4% (active),-62% (active),-93.2% (active),-73.5% (active),-70.7% (active),-73.8% (active),-80.6% (active),-90.5% (active),-73.4% (active),–,24%,-57.4% (active),–
Nc1cccc(-c2nc3sccn3c2-c2ccnc(NCCCNS(=O)(=O)c3cccc4ccccc34)n2)c1,25.4%,20.6%,55.6%,49.3%,31.2%,4.1% (active),22.2%,9.92% (active),64.5%,36.3%,56.7%,39.3%,21.5%,76.5%,31.6%,34.9%,29.8%,–,10.3%
COc1cc([N+](=O)[O-])c2ncccc2c1O,4.36% (active),44.6%,6.29% (active),53.3%,78.9%,-59.4% (active),15.8%,66%,28.5%,4.77% (active),105%,33.7%,25.6%,89.2%,88.8%,–,–,61.3%,119%
O=C(NNC(=O)N1c2ccccc2C=Cc2ccccc21)c1ccc2ccccc2c1,95.4%,88.6%,95.3%,92.6%,74.9%,92%,81.1%,93.6%,98.4%,98.5%,89%,90.5%,88%,102%,96.1%,96.8%,94.1%,–,94.9%

# Reference: PubChem BioAssay (NCI)
